Measurements from the supplement of paper PMC3334620.
In all, about 33,000 sequences were measured (“E-score (-0.5 to 0.5)”: median about -0.0034, highest 2% from about 0.25 on). What follows is part of a selection rich in the highest values, with near analogues and random picks from the rest.

target: T1, Yap3 (UniProt P38749); assay: PBM E-score (8-mer binding enrichment) (E-score (-0.5 to 0.5)); higher = stronger / more preferred TF binding; details: protein concentration: 100 nM; construct: GST-full length
T1 sequence: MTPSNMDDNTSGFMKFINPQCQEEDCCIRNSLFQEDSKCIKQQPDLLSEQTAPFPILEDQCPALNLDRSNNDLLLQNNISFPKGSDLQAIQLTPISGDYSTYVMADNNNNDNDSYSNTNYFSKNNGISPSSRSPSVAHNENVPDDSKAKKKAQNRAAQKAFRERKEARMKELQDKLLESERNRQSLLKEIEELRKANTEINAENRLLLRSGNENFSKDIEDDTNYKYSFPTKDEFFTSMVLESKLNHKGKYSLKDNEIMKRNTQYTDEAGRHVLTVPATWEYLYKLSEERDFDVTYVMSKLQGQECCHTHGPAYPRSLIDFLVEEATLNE
Protocol: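 Universal 'all 10-mer' protein binding microarrays (Agilent AMADID 015681) probed with GST-tagged S. cerevisiae TFs (full-length or DBD) made by in vitro transcription/translation (PURExpress), about 100-200 nM. Bound TF was detected with fluorescent anti-GST. Each ungapped 8-mer (which stands for itself and its reverse complement) is scored by the PBM enrichment score (E-score), a modified Wilcoxon-Mann-Whitney statistic from -0.5 to +0.5, computed with the Universal PBM Analysis Suite. Scale: above 0.35 generally sequence-specific binding.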

Sequence | PBM E-score
ATTAGTGC | 0.299
ATGGTTAA | 0.0266
TGAAAGCA | 0.254
AATTTAAC | 0.113
CCTAAGGC | -0.38
AACGGAAA | 0.171
AACTGCTA | 0.00439
ACGTAAGA | 0.23
TAGTATGA | 0.255
TAAATAAA | 0.282
CCAGTAAC | 0.0196
ATTAGACG | 0.104
CATAATCA | 0.271
CCATTGTC | 0.0818
CAGTTAGG | 0.149
ATTATCGC | 0.304
AAGAAAAA | 0.059
ATAGGGCC | -0.174
ATTCACAG | 0.0188
CTATCTTA | 0.126
CTATGGGC | -0.0642
TCGGATAA | 0.143
AATTATGG | 0.238
GGGAAATA | 0.0786
AATATGGA | 0.123

Sequence | PBM E-score
ATTTTACA | 0.145
CTGAGGAA | -0.0654
AGCTTTCC | -0.0722
ACGTAATA | 0.44
ATCTTTCA | 0.207
AATCTGCG | -0.0221
GGTCGCCA | -0.186
AAAGACCT | 0.0294
GATATAAA | 0.21
TCACTAAA | 0.121
AATATTTC | 0.154
AATTATGT | 0.164
CAATTGGC | 0.179
AATAAAAA | 0.27
AGAACAAA | 0.291
AATCGGGA | 0.0297
ATAGTAAA | 0.238
CAATGATA | 0.137
ACTTCCGG | 0.0969
CAATGAAA | 0.077
AAATGATT | 0.19
CAAAATTA | 0.163
AACAGAAA | 0.157
AATTTACT | 0.271
CACCCATG | -0.014

Sequence | PBM E-score
GCCAGGCA | -0.12
GCAGAGAC | -0.322
AATTCACA | 0.238
ATTTGTAA | 0.373
GACAAGAA | 0.127
GCTATTAC | 0.137
ACCTGAAG | 0.00792
ACTATGTG | -0.0195
ATTATCGG | -0.0264
CCGGAAAA | 0.106
GGAATTTA | 0.173
CTCAGTTA | -0.0635
AAGCTTTG | 0.0373
CTTTACGA | -0.0493
GCATTGTA | -0.0355
AAAAAAAA | 0.244
AAATTGTC | 0.154
GAGAAGTA | 0.0274
GTTTAGTA | 0.275
GCATTACA | 0.1
GGTATAAA | 0.239
GAGGCATC | -0.206
ATATTTTG | 0.157
CTCTGCAC | -0.173
TAATATCA | 0.275

Sequence | PBM E-score
AGACATCC | -0.152
AAATAAGC | 0.12
CGGGCCTA | -0.255
AATATGTA | 0.222
ATTCGTAA | 0.292
CTTTAAGA | 0.0783
CGAGAGTA | 0.0233
AACGTAAA | 0.2
TAAGACAA | 0.187
CAACATAA | 0.297
ATGCGAAA | 0.13
AATGCAAC | 0.104
GTATTACA | 0.291
AATTTACA | 0.155
ATTACGAA | 0.329
AGTAAGCA | 0.00993
AAATATTT | 0.249
TAAGGCAA | 0.0224
GAAAAACC | 0.136
AGAATTTG | 0.107
GCAAATTA | 0.262
ATAGGGTG | -0.123
AAGCGTTC | -0.0829
AACGAACA | 0.259
GACAAATA | 0.299

Sequence | PBM E-score
AAGTGGAC | -0.033
ATGTGATA | 0.255
AATTAGGG | -0.107
AGCTTGCG | -0.219
ATATCAAT | 0.268
ATAATTAG | 0.347
AGTATATC | 0.0292
AAGAAGCA | 0.119
AAAGAACC | 0.0747
ATAAATAT | 0.267
CACTGGAC | -0.0821
GATGCGAA | 0.057
CCAACCGG | -0.193
ATACTAGC | 0.0285
ATTAGTCC | 0.207
AATAAAGG | -0.0245
ATCCTCTC | -0.0398
AGTATATG | 0.157
GATAATCA | 0.221
ACGTAACG | 0.208
CGATTAGC | -0.102
CAAAATAA | 0.296
CTGTATAA | 0.13
AATTTTAC | 0.258
GAAATTAC | 0.265

Sequence | PBM E-score
ACTAACAC | 0.125
AACGGATT | 0.233
CTTACTAC | 0.211
ATTGGGCA | -0.0331
AATAAATG | 0.216
AGTAGAAG | 0.0935
ACAACGCG | 0.0663
AACTTTAA | 0.234
GAGGACGC | -0.1
AACAGACG | -0.0301
CTATGATC | -0.0167
GATTTCGA | 0.12
ATCGCACC | -0.106
AAAGACAA | 0.261
CGGATAGC | 0.052
AAAAAATG | 0.209
AATTAGAA | 0.0871
ATTAGTGA | 0.179
AACATTAC | 0.149
GAAGACGC | -0.0463
GTCTTGAA | 0.0256
ACGTATTG | 0.111
ATTTATAC | 0.302
TGAAAGAA | 0.297
CTGATCGA | -0.239

Sequence | PBM E-score
ACGCGGGG | -0.0549
CGCAATAG | 0.105
ACAATTCT | 0.0509
GGACAGCA | -0.0442
AGTACCAA | 0.281
AATTGGTA | 0.158
ATATACAC | 0.171
TCATTCGA | 0.195
CTATTACA | 0.163
ATATGAGA | 0.196
ATCTGTTG | -0.0152
AATGGAAT | 0.275
ACAATAAA | 0.106
TGACTGCA | -0.167
CTGAGACA | -0.0945
CTACCTAA | 0.126
CAGTAAGC | 0.0593
AAGCCAGC | -0.0187
ACAAAATA | 0.175
GTCGCGAC | 0.324
CATTATCG | 0.129
GGAAAGAA | 0.0609
CTTTTAAC | 0.0122
CCAGTAAG | -0.0333
GGATTGCC | -0.116
